# Reference: PubChem BioAssay (NCI)
# This is part of a sample that, as a whole, favours compounds with a hit. Of some 83,000 tested, about 20% had one in any assay.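 Interpretation: 100, growth as untreated; towards 0, rising growth inhibition; 0, no net growth; 0 to -100, cell death. Compounds scoring below 10 were considered active.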 Values without a mark were called inactive. Active and inactive are the calls of the source.
# Tests used:
# Test in all cases: NCI-60 one-dose screen, 48 h (100 = growth as untreated, 0 = no growth, -100 = all killed)
# [1] = test system: SK-MEL-2 melanoma; details: 10 µM unless noted
# [2] = test system: EKVX NSCLC; details: 10 µM unless noted
# [3] = test system: SN12C renal; details: 10 µM unless noted
# [4] = test system: UO-31 renal; details: 10 µM unless noted
# [5] = test system: ACHN renal; details: 10 µM unless noted
# [6] = test system: CAKI-1 renal; details: 10 µM unless noted
# [7] = test system: A498 renal; details: 10 µM unless noted
# [8] = test system: CCRF-CEM leukemia; details: 10 µM unless noted
# [9] = test system: MOLT-4 leukemia; details: 10 µM unless noted
# [10] = test system: SR leukemia; details: 10 µM unless noted
# [11] = test system: OVCAR-8 ovarian; details: 10 µM unless noted
# [12] = test system: OVCAR-5 ovarian; details: 10 µM unless noted
# [13] = test system: OVCAR-4 ovarian; details: 10 µM unless noted
# [14] = test system: IGROV1 ovarian; details: 10 µM unless noted
# [15] = test system: OVCAR-3 ovarian; details: 10 µM unless noted
# [16] = test system: HS 578T breast; details: 10 µM unless noted
# [17] = test system: NCI/ADR-RES ovarian; details: 10 µM unless noted
# [18] = test system: TK-10 renal; details: 10 µM unless noted
# [19] = test system: RPMI-8226 leukemia; details: 10 µM
# [20] = test system: SK-OV-3 ovarian; details: 10 µM
SMILES,growth [1],growth [2],growth [3],growth [4],growth [5],growth [6],growth [7],growth [8],growth [9],growth [10],growth [11],growth [12],growth [13],growth [14],growth [15],growth [16],growth [17],growth [18],growth [19],growth [20] [%]
COc1ccc(/C=C(\C#N)c2cc3ccccc3n2C)cc1,67%,39.1%,44.7%,48.5%,45.5%,33.5%,-12.9% (active),18.3%,17.4%,18.7%,34.2%,39.7%,37.1%,34.7%,-34.3% (active),2.89% (active),8.82% (active),,,
NS(=O)(=O)c1cc(Br)c2c(c1)S(=O)(=O)NCN2,102%,120%,104%,96.7%,,94.9%,115%,99.7%,87.5%,88%,103%,112%,120%,115%,99.3%,110%,135%,110%,106%,115
c1ccc2cc(-c3n(Cc4ccc5ccccc5n4)c4ccccc4[n+]3Cc3ccc4ccccc4n3)ccc2c1,-42.9% (active),4.21% (active),0.451% (active),-14.3% (active),7.63% (active),-47.6% (active),-22.3% (active),8.55% (active),-32.8% (active),-24.5% (active),-0.932% (active),8.83% (active),4.26% (active),-51% (active),-18.9% (active),-9.29% (active),58.6%,,,
COc1ccc2nc(-n3nc(C)cc3C)c(-n3nc(C)cc3C)nc2c1,111%,91.7%,104%,86.5%,113%,,96.7%,,104%,95%,126%,103%,111%,113%,126%,,100%,113%,102%,113
CN(C)c1ccc(/C=C(\C#N)c2cc3ccccc3n2C)cc1,54.7%,41.6%,38.7%,51.7%,38.9%,30.7%,-9.38% (active),19.1%,21.6%,22%,34.8%,38.5%,40.3%,26.7%,-4.72% (active),20.9%,7.61% (active),,,
CCCCCCCCCCCCCCCC[N+]1(C)CCOCC1,57.7%,64.1%,15.4%,59.6%,,76.3%,48.8%,-42.1% (active),-57.8% (active),-29.4% (active),16.1%,13.8%,20.7%,-43.1% (active),-5.72% (active),16%,94.9%,-36.8% (active),-33.9% (active),
CN1CCC(OC2c3ccccc3CCc3ccccc32)CC1,113%,84.9%,93.9%,73.4%,,75.4%,77.9%,94.1%,99.5%,96.5%,97.6%,95.3%,94.4%,109%,106%,87.4%,96.5%,89%,88%,96
COc1cc2cc(Oc3ccc(NC(=O)Nc4ccc(Cl)c(C(F)(F)F)c4)cc3)c(C)nc2cc1OCCN1CCCCC1,95.3%,15.8%,-84.7% (active),-90.1% (active),-100% (active),15.4%,64.2%,3.86% (active),-37.2% (active),-15.9% (active),-34.4% (active),67.1%,-4.36% (active),-47.2% (active),-82.8% (active),-44.5% (active),3.87% (active),,,
O=[N+]([O-])c1ccc(O)c2ncccc12,79.1%,39.8%,35.9%,60.3%,,57%,96%,25.5%,33.4%,21.5%,25.3%,89.8%,33.8%,29.1%,11.1%,74.2%,22.9%,83.2%,52.4%,75.2
c1ccc2cc(Cn3c(-c4ccc5ccccc5c4)[n+](Cc4ccc5ccccc5c4)c4ccccc43)ccc2c1,-67.7% (active),-11.7% (active),-88.2% (active),-77.1% (active),-51.5% (active),-67.3% (active),-64% (active),-4.24% (active),-35.4% (active),-27.8% (active),-62.9% (active),-12.2% (active),-17.2% (active),-74% (active),-96% (active),-58.9% (active),31.2%,,,
O=C1CCC(N2C(=O)c3cccc(NCCOCCOCCNC(=O)c4cc5c(o4)C(=O)c4ccccc4C5=O)c3C2=O)C(=O)N1 (configuration not stated),-27.8% (active),55.9%,-90.6% (active),51%,41.9%,,,14.5%,6.06% (active),9.2% (active),3.28% (active),-90.8% (active),-93.5% (active),-16.1% (active),-40.6% (active),-29.7% (active),93.7%,36.1%,,
O=C(N/N=C/c1ccc(OC(F)F)c(OC2CCCC2)c1)c1cnn2c1NC(c1ccccc1)C2 (configuration not stated),90.7%,91.5%,87.1%,65.1%,82.3%,,,78.7%,54.7%,37.4%,90.4%,93.7%,61.3%,83.4%,78.9%,69.2%,72.8%,91.9%,73.9%,
O=[N+]([O-])c1ccc2nc(N/N=C/c3ccc(O)cc3)sc2c1,-0.896% (active),85.5%,54.7%,27.5%,,23.2%,91.5%,,24%,18.2%,59.9%,113%,56%,46.6%,51.3%,83.5%,81.7%,54%,28.3%,82.4
O=C(CCCCCCC(=O)Nc1ccc2c(c1)/C(=C/c1ccc[nH]1)C(=O)N2)NO,37%,,12.2%,6.77% (active),4.49% (active),2.67% (active),-59.3% (active),6.86% (active),4.16% (active),4.1% (active),11.2%,0.698% (active),23.7%,-4.96% (active),-57.8% (active),9.71% (active),,5.62% (active),-19.5% (active),12.2
Cc1ccccc1-n1nnc(C(=O)Nc2nc(-c3ccccc3)c(-c3ccccc3)s2)c1C,89% [50 µM],69.8% [50 µM],79.2% [50 µM],86% [50 µM],84.6% [50 µM],63.5% [50 µM],,63.5% [50 µM],67% [50 µM],69.5% [50 µM],67.9% [50 µM],96.5% [50 µM],58.1% [50 µM],89.9% [50 µM],79.8% [50 µM],46.7% [50 µM],84.3% [50 µM],,,
O=c1c2c(=NCCN3CCCC3)cc3c(=O)n(CCCN4CCOCC4)c(=O)c4c(-c5ccc(CN6CCCC6)cc5)cc(c(O)n1CCCN1CCOCC1)c2c4-3,-40.8% (active),-37% (active),-25.5% (active),-6.74% (active),-4.38% (active),0.0079% (active),-85% (active),,0.115% (active),3.49% (active),-10.7% (active),-34.6% (active),-50.7% (active),-25.4% (active),-22.5% (active),-26.3% (active),-0.981% (active),,,
COc1ccc(-c2nc(Nc3ccc(F)cc3)nc(Nc3ccc4c(c3)nc(C)n4Cc3ccccc3)n2)cc1,48.2%,,48.4%,29.3%,37.1%,83.2%,72.7%,-6.22% (active),-9.61% (active),-20.4% (active),17.9%,88.1%,42.6%,36.4%,50.5%,54.5%,26.6%,74.9%,-17.7% (active),76.8
